SW480 rereplic: A quantitative high throughput screen for small molecules that induce DNA re-replication in SW480 colon adenocarcinoma cells; SW480 DNA re-replication, Hoechst DNA content imaging, 48 h; Potency, µM (top dose mostly 46.1 µM), most hits filed as activators; 340,000 tested, 1.8% active; also: nearly all actives have a fitted effect of over 55% in size
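Compounds, transferred as 23 nL by pin tool, were incubated with cells for 48 hr; DNA content per nucleus was then quantified by Hoechst staining and fluorescence plate imaging.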
KB-3-1 tox: qHTS assay for MDR1-selective chemotherapeutics: Primary screen using the parental adenocarcinoma cell KB-3-1; AID 1347075, 2019; 400,000 tested, 1.4% active; Potency, µM (doses to about 46.1 µM), usual class: cytotoxic; KB-3-1 viability, CellTiter-Glo ATP luminescence, 72 h; also: nearly all actives have a fitted effect of over 60% in size
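Parental KB-3-1 adenocarcinoma cells in phenol-red-free DMEM with 10% FBS were pin-treated with compounds at several concentrations, incubated 72 h at 37 °C, and viability read by CellTiter-Glo luminescence; concentration-effect curves were fitted after normalization.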
KB-V1 cytotox: qHTS assay for MDR1-selective chemotherapeutics: Primary screen using the drug-selected MDR subline cells KB-V1. KB-V1 MDR cells viability, CellTiter-Glo, 72 h. Potency, µM (series often up to 46.1 µM), usual class: cytotoxic. 400,000 tested, 3.4% active; also: nearly all actives have a fitted effect of over 60% in size
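Cytotoxicity via CellTiter-Glo luminescence after 72 h compound exposure at 37 degrees C. Cells: drug-selected KB-V1 line, DMEM phenol-red free plus 10% FBS. Compounds tested at multiple concentrations; normalized data fitted to concentration-effect curves.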
ELG1 DNA repair: qHTS screen for small molecules that inhibit ELG1-dependent DNA repair in human embryonic kidney (HEK293T) cells expressing luciferase-tagged ELG1 | HEK293T ELG1-luciferase reporter, luminescence, 16 h; DNA damage induced by 5-fluorouridine | Potency, µM (highest dose often 46.1 µM), most hits filed as inhibitors | 330,000 tested, 2.3% active | AID 504467, 2011; also: nearly all actives have a fitted effect of over 55% in size
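Cells (2,000 per well) received 5-fluorouridine plus test compound or DMSO and were incubated 16 hr at 37 °C, 5% CO2. Luciferase activity was read by luminescence 30 min after ONE-Glo addition; signal suppression marked inhibition of damage-induced ELG1 function.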
MCF10A rerep: A quantitative high throughput screen for small molecules that induce DNA re-replication in MCF 10a normal breast cells; 350,000 tested, 2.9% active; AID 624296, 2012; MCF 10A DNA re-replication, Hoechst nuclear intensity, 48 h; Potency, µM (highest dose often 46.1 µM), actives largely listed as activators; also: nearly all actives have a fitted effect of over 50% in size
Of the large screens only hits and unclear results are named; the others gave an inactive call. Sampled rows, rich in hits. Any-hit rate of the full collection: about 8.1%. Calls follow the shape of the dose curve; as a rule, active = well fitted curve in the direction sought with a large enough effect; inconclusive = small, poorly fitted or top-dose-only effect, or another doubt; inactive = no such curve, though single readings can be large; an effect the other way counts as inactive or inconclusive.

CCN1CCN(c2nc3c(c(=O)[nH]c(=O)n3C)n2Cc2ccccc2F)CC1	MCF10A rerep inconclusive
Cn1c(=O)c2[nH]c(C3CCCC3)nc2n(C)c1=O	none (no result: ELG1 DNA repair)
Cc1cc(N2CCCC2)nc(N2C3CCC2CC(O)(c2ccc(F)cc2)C3)n1 (stereo not given)	none (no result: SW480 rereplic, KB-3-1 tox, KB-V1 cytotox, MCF10A rerep)
Cc1nc(-c2ccc(S(=O)(=O)NCC3CCN(C(=O)OC(C)(C)C)CC3)s2)cs1	ELG1 DNA repair 20.6µM
CCOC(=O)C1=C(CSCc2ccccc2)NC(=O)NC1c1cc(C)ccc1C (stereo not given)	SW480 rereplic inconclusive, KB-V1 cytotox 9.2µM, ELG1 DNA repair inconclusive, MCF10A rerep inconclusive
CC1(C)C(=O)Nc2ccccc2N1C(=O)COC(=O)c1cc(S(C)(=O)=O)ccc1Cl	none
O=C1C(Nc2ccccc2)=C(N2CCCCC2)C(=O)c2ccccc21	KB-3-1 tox inconclusive, ELG1 DNA repair inconclusive, MCF10A rerep inconclusive
O=C(c1ccccc1-c1ccccc1)N1CCN(c2ccccn2)CC1	SW480 rereplic 7.31µM, KB-3-1 tox 2.59µM, KB-V1 cytotox 2.59µM, MCF10A rerep 7.31µM
Nc1c(C(=O)NC2CCCC2)c2nc3ccccc3nc2n1/N=C/c1ccco1	SW480 rereplic 1.5µM, MCF10A rerep inconclusive
Cc1c(C(=O)NCc2cccc(Cl)c2)sc(=O)n1Cc1ccc(C(=O)N(C)C)cc1	KB-3-1 tox inconclusive, KB-V1 cytotox 21µM (no result: SW480 rereplic, ELG1 DNA repair, MCF10A rerep)
CCOc1ccccc1N1CCN(Cc2cccc(OC)c2O)CC1	KB-V1 cytotox inconclusive
CCn1c(=O)n(CC)c2cc(S(=O)(=O)N3CCc4ccccc43)ccc21	KB-3-1 tox inconclusive, KB-V1 cytotox 2.3µM, ELG1 DNA repair 16µM
CCCCC(=O)Nc1cccc(-c2nnc(-c3ccccc3)o2)c1	KB-V1 cytotox 18µM, ELG1 DNA repair inconclusive
CS(=O)(=O)N(CC(=O)Nc1ccc2c(c1)OCO2)c1ccccc1	MCF10A rerep 20.6µM
O=C(c1ccc(S(=O)(=O)Nc2cccc(C(F)(F)F)c2)cc1)N1CCN(c2ccccc2O)CC1	KB-3-1 tox inconclusive, KB-V1 cytotox 21µM, MCF10A rerep inconclusive
O=C(NCCN1C(=O)S/C(=C\c2cccnc2)C1=O)c1cc(S(=O)(=O)N2CCOCC2)ccc1F	SW480 rereplic 2.1µM, ELG1 DNA repair inconclusive
CN1CCN(C(=O)CCN2C(=O)/C(=C\c3ccc(Cl)cc3Cl)SC2=S)CC1	SW480 rereplic inconclusive, MCF10A rerep inconclusive
CN(C(=O)CCCN1CCCC1=O)C1CCCN(Cc2ccccc2F)C1 (stereo not given)	none (no result: KB-3-1 tox, KB-V1 cytotox)
Cc1ccc(SC2=C(Sc3ccc(C)cc3)C(=O)c3ccccc3C2=O)cc1	SW480 rereplic 8.2µM, ELG1 DNA repair inconclusive, MCF10A rerep 3.3µM
CCOc1nc(NCCN2CCOCC2)nc(Nc2ccc([N+](=O)[O-])cc2)n1	ELG1 DNA repair inconclusive
CCOC(=O)c1[nH]cnc1C(=O)Nc1ccc(F)cc1	none
N#CC1=C(N)Oc2c(ccc3ccccc23)C1c1ccsc1 (stereo not given)	SW480 rereplic inconclusive, KB-3-1 tox 6.5µM, KB-V1 cytotox inconclusive, ELG1 DNA repair inconclusive, MCF10A rerep inconclusive
CCC1=NN(C(=O)c2ccc(Br)cc2)C(O)(c2ccccc2)C1 (stereo not given)	KB-3-1 tox inconclusive, KB-V1 cytotox inconclusive, MCF10A rerep inconclusive
O=C(Nc1ccccc1C(=O)N1CCOCC1)C1CCCO1 (stereo not given)	none
Cc1coc2c1C(=O)C(=O)c1c-2ccc2c(C)cccc12	SW480 rereplic 5.17µM, KB-3-1 tox 9.2µM, KB-V1 cytotox 9.2µM, ELG1 DNA repair inconclusive, MCF10A rerep inconclusive
Cc1nn(-c2ccc(F)cc2)c(Cl)c1/C=C/C(=O)OCC(=O)Nc1c(F)c(F)c(F)c(F)c1F	MCF10A rerep inconclusive
Cc1ccc(C(=O)c2coc3c2C(=O)C(=O)c2ccccc2-3)cc1	KB-V1 cytotox inconclusive, ELG1 DNA repair inconclusive
Nc1nnc(COc2ccc(Br)cc2Br)s1	ELG1 DNA repair inconclusive
Cc1cccc2nc(-c3cccnc3)c(NCCC(C)C)n12	KB-V1 cytotox inconclusive, MCF10A rerep 21µM
COc1ccccc1NC(=O)CSc1nc2sc(C)c(C)c2c(=O)n1C	KB-V1 cytotox inconclusive, ELG1 DNA repair 15µM
COc1ccc(-c2cn[nH]c2N)cc1	ELG1 DNA repair inconclusive
COc1ccc([N+](=O)[O-])cc1N(CC(=O)NCc1ccco1)S(C)(=O)=O	none
O=[N+]([O-])c1cc(CN2CCN(c3cccc(C(F)(F)F)c3)CC2)c2cccnc2c1O	SW480 rereplic inconclusive, KB-3-1 tox 3.7µM, KB-V1 cytotox inconclusive, ELG1 DNA repair inconclusive
Cc1cccc([C@@H]2[C@@H]3C(=O)N(Cc4ccccc4)C(=O)[C@@H]3[C@]3(C)C(=O)N(c4cccc(F)c4)C(=O)N23)c1	none
Cc1cccc(NC(=O)CCC(=O)N/N=C/c2ccc(O)cc2O)c1	SW480 rereplic 6.5µM, MCF10A rerep inconclusive
CCOc1ccccc1N(CC(=O)N1CCc2ccccc2C1)S(C)(=O)=O	KB-V1 cytotox inconclusive
Cc1ccc(C2=NN(Cc3nnc(-c4ccccc4)o3)C(=O)SC2)cc1	KB-V1 cytotox 13µM, ELG1 DNA repair inconclusive, MCF10A rerep inconclusive
CCOc1ccccc1C(=O)Nc1ccc(-n2nncc2C(C)(C)C)cc1	ELG1 DNA repair inconclusive
COc1ccc(C(=O)Nc2ccc(Cl)cc2C(=O)NCc2ccco2)cc1OC	KB-V1 cytotox inconclusive, ELG1 DNA repair 16µM, MCF10A rerep inconclusive
CCNc1nc(NCc2ccco2)c2ccccc2n1	none (no result: SW480 rereplic, ELG1 DNA repair, MCF10A rerep)
CC(=O)OCc1cnc(C)c2oc(=O)c(C(=O)Nc3ccc(C)cc3Cl)cc12	none (no result: SW480 rereplic, ELG1 DNA repair, MCF10A rerep)
CCN(CC)c1ccc(/C=c2\sc3nc4ccccc4n3c2=O)c(O)c1	SW480 rereplic 15µM, KB-3-1 tox inconclusive, ELG1 DNA repair inconclusive, MCF10A rerep 2.6µM
N#C/C(=C\c1ccncc1)c1nc2ccccc2[nH]1	MCF10A rerep inconclusive
C/C(CC(=O)Nc1ccccn1)=N\NC(=O)c1ccncc1	none (no result: SW480 rereplic, KB-3-1 tox, KB-V1 cytotox, MCF10A rerep)
CCCCCc1ccc(OCCCC[n+]2cccc(C)c2)c(CCCCC)c1	SW480 rereplic inconclusive, KB-3-1 tox 9.2µM, MCF10A rerep inconclusive
Cc1cc(OCC(O)CN)ccc1Cl (stereo not given)	ELG1 DNA repair inconclusive
CCc1nc2ccccc2c(C(=O)OCC(=O)Nc2ccc(S(=O)(=O)N3CCOCC3)cc2)c1C	ELG1 DNA repair 18µM
Cc1cccc2sc(NC(=O)C3CCN(C(=O)c4ccco4)CC3)nc12	ELG1 DNA repair 13µM

From PubChem
